Activity calls are given as the source filed them. Entries that show only a call come without a potency. Unless noted, the call rests on the fitted dose curve; in most records, active means well fitted cell-killing curve with a large enough effect; inconclusive means small, poorly fitted or top-dose-only effect; inactive means flat fitted curve, though single readings scatter.
Potency means the concentration at half of the fitted maximal effect.

Sequence of Estrogen receptor (Homo sapiens) (P03372 whole entry, looked up): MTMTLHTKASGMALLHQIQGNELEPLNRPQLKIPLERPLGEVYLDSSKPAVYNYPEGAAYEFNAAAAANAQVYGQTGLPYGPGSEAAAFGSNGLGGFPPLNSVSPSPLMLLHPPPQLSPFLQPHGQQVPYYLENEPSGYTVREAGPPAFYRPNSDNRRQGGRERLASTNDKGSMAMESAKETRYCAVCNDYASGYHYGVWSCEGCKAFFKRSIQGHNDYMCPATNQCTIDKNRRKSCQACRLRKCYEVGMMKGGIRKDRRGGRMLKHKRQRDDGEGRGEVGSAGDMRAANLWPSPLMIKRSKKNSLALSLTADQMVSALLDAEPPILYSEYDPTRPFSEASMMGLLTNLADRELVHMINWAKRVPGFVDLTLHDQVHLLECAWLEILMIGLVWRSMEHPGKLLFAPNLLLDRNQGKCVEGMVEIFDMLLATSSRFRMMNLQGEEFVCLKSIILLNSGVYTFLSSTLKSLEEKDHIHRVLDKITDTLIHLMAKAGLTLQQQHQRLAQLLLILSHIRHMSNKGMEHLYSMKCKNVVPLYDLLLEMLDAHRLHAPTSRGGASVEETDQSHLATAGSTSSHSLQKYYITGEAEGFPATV

Tested on in one assay: not listed separately
The assay can be described thus: Cell Viability - LYMP2-026 (AID 989). Further: nearly all actives have a fitted effect of over 50% in size. As to conditions: LYMP2-026 lymphoblastoid cell viability, qHTS; series mostly up to 92.2 µM. In short, it runs like this: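 qHTS cytotoxicity: 2500 cells/well, 5 hr 37 C, compound 24 hr 37 C, CellTiter-Glo 30 min RT, luminescence. Tetraoctylammonium bromide positive control. AC50 via standard Hill fit.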
(In general: Quantitative high-throughput screening tests each substance at several concentrations.)
In the case of `Cc1cc(Nc2ccc(O)cc2)ccc1N`, the Potency is 50.1 µM (active).

In the case of `CN(C)c1ccc(C2(c3ccc(N(C)C)cc3)OC(=O)c3cc(N(C)C)ccc32)cc1`, the Potency entry is “inactive”.

Take `O=C(OCC(COC(=O)c1ccccc1)(COC(=O)c1ccccc1)COC(=O)c1ccccc1)c1ccccc1`: the Potency result was “inactive”.

For the compound `CC(=O)Nc1ccc(C(=O)CCl)cc1`, the Potency was 7.94 µM (active).

Turning to `Nc1ccc2cc3ccccc3cc2c1`, the Potency result is “inactive”.

Regarding `c1ccc2c(c1)-c1cccc3c1c-2cc1ccccc13`, the Potency result was “inactive”.

As to `O=C=Nc1ccc(Cc2ccc(N=C=O)cc2)cc1`, the Potency entry was “inactive”.

For the compound `O=[N+]([O-])c1cc([N+](=O)[O-])c2ccc(S(=O)(=O)O)cc2c1O`, the Potency entry was “inactive”.

Turning to `Cc1cc(O)c(C(C)(C)C)cc1Sc1cc(C(C)(C)C)c(O)cc1C`, the Potency is 25.1 µM (active).

As for `CCC(C)Nc1ccc(NC(C)CC)cc1` (stereo unspecified), the Potency is 7.94 µM (active).

As to `CNc1ccc(O)cc1`, the Potency is 7.94 µM (active).

Consider `C=CC(=O)OCCOCCOC(=O)C=C`, for which the Potency was 20 µM (active).

Turning to `O=C1OC2(c3cc(Br)c(O)c(Br)c3Oc3c2cc(Br)c(O)c3Br)c2c(Cl)c(Cl)c(Cl)c(Cl)c21`, the Potency result is “inactive”.

Consider `c1ccc2c(c1)ccc1cc3c(ccc4ccccc43)cc12`, for which the Potency entry was “inactive”.

Regarding `C/C=C1\C(=O)C[C@H]2[C@@H]3CCC4=CC(=O)CC[C@]4(C)[C@H]3CC[C@]12C`, the Potency result is “inactive”.

Consider `C=C(C)c1ccccc1`, for which the Potency entry was “inactive”.

In the case of `O=C1OC(O)C(C(Cl)Cl)=C1Cl` (stereo unspecified), the Potency was 25.1 µM (active).

Tested on in another assay: not listed separately
The assay can be described thus: Cell Viability - LYMP1-002 - Assay at 24 hr (AID 993). To be noted: LYMP1-002 lymphoblastoid cells viability; series mostly up to 92.2 µM. The gist of the method:
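CellTiter-Glo luminescence (intracellular ATP) after 24 h compound exposure, 37 C, in LYMP1-002 human lymphoblastoid cells; decreased ATP taken as cytotoxicity. AC50 from standard Hill fit of concentration-response curves.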
Regarding `c1cc(OCC2CO2)cc(OCC2CO2)c1` (stereo unspecified), the Potency result was “inactive”.

For the compound `Cc1cc(Nc2ccc(O)cc2)ccc1N`, the Potency result was “inactive”.

On to `CN(C)c1ccc(C2(c3ccc(N(C)C)cc3)OC(=O)c3cc(N(C)C)ccc32)cc1`, for which the Potency result was “inactive”.

In the case of `CO[C@H]1/C=C/O[C@@]2(C)Oc3c(C)c(O)c4c(O)c(c5c(c4c3C2=O)NC2(CCN(CC(C)C)CC2)N=5)=NC(=O)/C(C)=C\C=C\[C@H](C)[C@H](O)[C@@H](C)[C@@H](O)[C@@H](C)[C@H](OC(C)=O)[C@@H]1C`, the Potency result was “inactive”.

Consider `O=C(OCC(COC(=O)c1ccccc1)(COC(=O)c1ccccc1)COC(=O)c1ccccc1)c1ccccc1`, for which the Potency result is “inactive”.

Turning to `ClC1=C(Cl)C(Cl)(Cl)C(Cl)=C1Cl`, the Potency result is “inactive”.

For `CC(=O)Nc1ccc(C(=O)CCl)cc1`, the Potency was 25.1 µM (active).

Consider `Nc1ccc2cc3ccccc3cc2c1`, for which the Potency entry was “inactive”.

As for `c1ccc2c(c1)-c1cccc3c1c-2cc1ccccc13`, the Potency result is “inactive”.

Take `O=C=Nc1ccc(Cc2ccc(N=C=O)cc2)cc1`: the Potency entry is “inactive”.

With `O=[N+]([O-])c1cc([N+](=O)[O-])c2ccc(S(=O)(=O)O)cc2c1O`, the Potency entry is “inactive”.

Consider `Cc1cc(O)c(C(C)(C)C)cc1Sc1cc(C(C)(C)C)c(O)cc1C`, for which the Potency is 31.6 µM (active).

In the case of `CCC(C)Nc1ccc(NC(C)CC)cc1` (stereo unspecified), the Potency was 15.8 µM (active).

On to `CNc1ccc(O)cc1`, for which the Potency is 15.8 µM (active).

`O=C1OC2(c3cc(Br)c(O)c(Br)c3Oc3c2cc(Br)c(O)c3Br)c2c(Cl)c(Cl)c(Cl)c(Cl)c21`: the Potency result is “inactive”.

For `Oc1ccc2cc(SSc3ccc4cc(O)ccc4c3)ccc2c1`, the Potency is 50.1 µM (active).

`c1ccc2c(c1)ccc1cc3c(ccc4ccccc43)cc12`: the Potency entry was “inactive”.

Take `C/C=C1\C(=O)C[C@H]2[C@@H]3CCC4=CC(=O)CC[C@]4(C)[C@H]3CC[C@]12C`: the Potency result is “inactive”.

For the compound `C=C(C)c1ccccc1`, the Potency entry is “inactive”.

Tested on in another assay: not listed separately
The assay can be described thus: Cell Viability - LYMP1-002 - Assay at 40 hr (AID 994). Further: nearly all actives have a fitted effect of over 60% in size. To be noted: LYMP1-002 lymphoblastoid cell viability; series mostly up to 92.2 µM. In short, it runs like this: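 qHTS cytotoxicity; 2500 cells/well, 5 hr 37 C settle, compound 40 hr 37 C. CellTiter-Glo, 30 min RT, luminescence (ATP). Concentration-response, Hill fit → AC50. Pos. ctrl tetraoctylammonium bromide.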
Regarding `Cc1cc(Nc2ccc(O)cc2)ccc1N`, the Potency result is “inactive”.

Turning to `CN(C)c1ccc(C2(c3ccc(N(C)C)cc3)OC(=O)c3cc(N(C)C)ccc32)cc1`, the Potency entry was “inactive”.

As to `O=C(OCC(COC(=O)c1ccccc1)(COC(=O)c1ccccc1)COC(=O)c1ccccc1)c1ccccc1`, the Potency result was “inactive”.

On to `ClC1=C(Cl)C(Cl)(Cl)C(Cl)=C1Cl`, for which the Potency result was “inactive”.

As to `CC(=O)Nc1ccc(C(=O)CCl)cc1`, the Potency is 39.8 µM (active).

As for `Nc1ccc2cc3ccccc3cc2c1`, the Potency result is “inactive”.

For the compound `c1ccc2c(c1)-c1cccc3c1c-2cc1ccccc13`, the Potency result is “inactive”.

Consider `O=C=Nc1ccc(Cc2ccc(N=C=O)cc2)cc1`, for which the Potency result is “inactive”.

For the compound `O=[N+]([O-])c1cc([N+](=O)[O-])c2ccc(S(=O)(=O)O)cc2c1O`, the Potency entry was “inactive”.

On to `Cc1cc(O)c(C(C)(C)C)cc1Sc1cc(C(C)(C)C)c(O)cc1C`, for which the Potency is 39.8 µM (active).

Consider `CCC(C)Nc1ccc(NC(C)CC)cc1` (stereo unspecified), for which the Potency is 15.8 µM (active).

On to `CNc1ccc(O)cc1`, for which the Potency was 25.1 µM (active).

Consider `C=CC(=O)OCCOCCOC(=O)C=C`, for which the Potency is 25.1 µM (active).

`O=C1OC2(c3cc(Br)c(O)c(Br)c3Oc3c2cc(Br)c(O)c3Br)c2c(Cl)c(Cl)c(Cl)c(Cl)c21`: the Potency result is “inactive”.

`Oc1ccc2cc(SSc3ccc4cc(O)ccc4c3)ccc2c1`: the Potency was 39.8 µM (active).

Take `c1ccc2c(c1)ccc1cc3c(ccc4ccccc43)cc12`: the Potency entry was “inactive”.

Consider `C=C(C)c1ccccc1`, for which the Potency result is “inactive”.

For another assay, the target named is Estrogen receptor (Homo sapiens) (UniProt P03372). The assay can be described thus: qHTS assay for small molecule antagonists of estrogen receptor alpha signaling (AID 588513; active means well fitted curve in the direction sought with a large enough effect in the signal ratio, with a control signal flat, not every such curve was filed as active; inconclusive means small, poorly fitted or top-dose-only effect, or effect the other way, or a change in a side signal; inactive means no such curve, though single readings can be large or run the other way; the % refers to the signal ratio). To be noted: ER-alpha-UAS-bla HEK293, beta-lactamase ratio, antagonist mode; series mostly up to 76.9 µM. The gist of the method:
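ER-alpha-UAS-bla GripTite HEK 293 cells in medium with 2% charcoal/dextran-treated FBS were preincubated 4 h at 37 C, dosed with compound (1:2 titration), stimulated with 0.5nM 17-beta-estradiol for 18 h, then read by CCF4 beta-lactamase fluorescence.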
`CN(C)c1ccc(C2(c3ccc(N(C)C)cc3)OC(=O)c3cc(N(C)C)ccc32)cc1`: the Potency entry was “inactive”.

In the case of `CO[C@H]1/C=C/O[C@@]2(C)Oc3c(C)c(O)c4c(O)c(c5c(c4c3C2=O)NC2(CCN(CC(C)C)CC2)N=5)=NC(=O)/C(C)=C\C=C\[C@H](C)[C@H](O)[C@@H](C)[C@@H](O)[C@@H](C)[C@H](OC(C)=O)[C@@H]1C`, the Potency entry was “inactive”.

Take `ClC1=C(Cl)C(Cl)(Cl)C(Cl)=C1Cl`: the Potency entry is “inactive”.

For `Cc1cc(O)c(C(C)(C)C)cc1Sc1cc(C(C)(C)C)c(O)cc1C`, the Potency was 12.6 µM [inconclusive] (active).

For the compound `CCC(C)Nc1ccc(NC(C)CC)cc1` (stereo unspecified), the Potency was 6.31 µM [inconclusive] (active).

With `C=CC(=O)OCCOCCOC(=O)C=C`, the Potency was 35.5 µM [inconclusive] (active).

Take `O=C1OC2(c3cc(Br)c(O)c(Br)c3Oc3c2cc(Br)c(O)c3Br)c2c(Cl)c(Cl)c(Cl)c(Cl)c21`: the Potency entry was “inactive”.

Regarding `c1ccc2c(c1)ccc1cc3c(ccc4ccccc43)cc12`, the Potency result was “inactive”.

The values above are taken from PubChem BioAssay (NCATS).
